In the library only some 5% were active in any assay of this set; here they are far more common.
LmPK inh = inhibitors of Leishmania mexicana pyruvate kinase | purified LmPK, Kinase-Glo ATP luminescence, 1 h | Potency, µM (highest dose often 57.5 µM), for inactives: at the top dose activity change, negative = inhibition, most hits filed as inhibitors | 290,000 tested, 0.37% active | AID 1721; further: potency means the concentration at half of the fitted maximal effect
Target sequence (Q27686 whole entry, looked up): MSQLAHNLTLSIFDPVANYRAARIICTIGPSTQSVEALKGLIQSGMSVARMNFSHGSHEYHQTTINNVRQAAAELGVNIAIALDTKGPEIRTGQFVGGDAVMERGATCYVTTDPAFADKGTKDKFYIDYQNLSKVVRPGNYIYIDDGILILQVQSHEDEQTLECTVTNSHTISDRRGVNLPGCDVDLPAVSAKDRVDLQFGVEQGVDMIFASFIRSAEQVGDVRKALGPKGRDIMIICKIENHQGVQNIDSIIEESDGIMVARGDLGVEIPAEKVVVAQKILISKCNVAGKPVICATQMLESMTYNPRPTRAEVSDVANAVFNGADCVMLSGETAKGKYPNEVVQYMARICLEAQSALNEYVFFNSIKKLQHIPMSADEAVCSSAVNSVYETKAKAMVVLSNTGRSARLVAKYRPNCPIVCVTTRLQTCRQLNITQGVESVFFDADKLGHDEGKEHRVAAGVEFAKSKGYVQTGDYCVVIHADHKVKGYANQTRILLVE
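qHTS format; LmPK 0.1 nM; substrates PEP 0.5 mM and ADP 0.1 mM. One-hour room-temperature incubation, then coupled luciferase luminescence; 0.5 nM enzyme wells mark activation.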
HCMV antiviral = inhibitors of human cytomegalovirus; AID 1259415; 410,000 tested, 4.5% active; activity change, negative = inhibition, % at 57.5 µM; HFF cells, HCMV-luciferase reporter, 72 h; stronger effect = lower value; in the data active means activity change below about -60%; inconclusive means no clear call, values can overlap the other calls; inactive means above about -39%
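Human foreskin fibroblasts infected with luciferase-reporter HCMV at MOI 1 PFU/cell, compounds at two doses. Luciferase measured 72 h post infection; normalized to buffer-only basal and Salinomycin (10uM) controls.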
Vaccinia mCherry = inhibitors of vaccinia virus infection (mCherry reporter signal) | AID 720579 | Potency, µM (doses to about 36.5 µM), for inactives: at the highest dose activity change, negative = inhibition, usual class: inhibitors | Vaccinia virus mCherry reporter infection, fluorescence | 310,000 tested, 0.63% active; calls by dose curve; tested in A549 cells; further: potency means the concentration at half of the fitted maximal effect; nearly all actives have a fitted effect of over 35% in size
Vaccinia Venus = inhibitors of vaccinia virus (Venus reporter); Vaccinia virus Venus reporter expression, fluorescence; Potency, µM (series often up to 36.5 µM), without a hit: at the top dose activity change, negative = inhibition, hits mostly inhibitors; 330,000 tested, 0.46% active; calls by dose curve; tested in A549 cells; further: potency means the concentration at half of the fitted maximal effect; nearly all actives have a fitted effect of over 30% in size
Tb PYK inh = blocks Trypanosoma brucei pyruvate kinase; Q57TT1; TbPYK enzyme, Kinase-Glo Plus ATP luminescence, 45 min; Potency, µM (titrated, usually from 76.8 µM), without a hit: top-dose activity, negative = inhibition, usual class: inhibitors; 410,000 tested, 0.12% active; AID 624173; further: potency means the concentration at half of the fitted maximal effect; nearly all actives have a fitted effect of over 50% in size
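Readout: single end-point luminescence (Kinase-Glo Plus, 10 min). Reaction conditions were TbPYK/substrate plus 130 uM ADP, 45 min at RT, pH 7.2 TEA buffer. No-enzyme wells served as controls, and data were normalized before concentration-response fitting.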
The depositor's hits bear a star; i = inactive; u = inconclusive; x = not tested or not shown; ! = not confirmed by another sample; [ ] = dose if it differs, or a comment. Unless noted, the call rests on the fitted dose curve; in most records, active means well fitted curve in the direction sought with a large enough effect; inconclusive means small, poorly fitted or top-dose-only effect, or another doubt; inactive means no such curve, though single readings can be large; an effect the other way counts as inactive or inconclusive. On the % scale 0 is the no-effect control and ±100 the full control effect.

SMILES	LmPK inh	HCMV antiviral	Vaccinia mCherry	Vaccinia Venus	Tb PYK inh
O=C(CSc1ccc([N+](=O)[O-])cc1)c1ccccc1	x	-73.3*	-23.1%	-9.8%	6.0%
Cc1ccc(CN2CCN(Cc3cn(C(C)C)c4ccccc34)CC2CCO)o1 (stereo not given)	5.8%	3.1	-16.1%	-11.1%	-1.6%
COC(=O)C(C)(C)ONC(=O)Nc1ccc(C)cc1	-1.1%	21.3	-8.8%	-0.3%	3.8%
O=S(=O)(c1ccc(NC(=S)N2CCN(c3ccc(O)cc3)CC2)cc1)N1CCOCC1	-1.1%[11.5 µM]	-63.4*	-9.9%	-8.5%	-21.2%
CCCCN(C(=O)CCC(=O)Nc1cc(C)on1)C(C(=O)NC(C)(C)C)c1ccccc1Cl (stereo not given)	0.5%	-13.8	-7.0%	4.8%	-4.4%
COc1ccc(C(CNS(=O)(=O)c2ccc(NC(C)=O)c(OC)c2)N2CCCC2)cc1 (stereo not given)	x	-23.5	-7.5%	6.6%	-3.0%
Brc1ccccc1OCCCCn1cnc2ccccc21	1.4%	-60.2*	i	-15.7%	2.0%
O=C(C1CC1)N1CCC(c2nc(-c3ccc(S(=O)(=O)NCC4CCCO4)cc3)no2)CC1 (stereo not given)	7.9%	-96.5*	x	x	-1.7%
COc1ccc(CNC(=O)C(C)n2nc(C)c3c(C)n(-c4ccc(C)cc4)nc3c2=O)cc1 (stereo not given)	1.8%	-68.0*	-20.3%	-20.7%	u
COc1ccc(N2CCN(C(=O)CN3c4cccc5cccc(c45)S3(=O)=O)CC2)cc1	x	-14.7	x	x	1.7%
CCN(CC)C(=O)c1ccc(NC(=O)c2cccc(F)c2)cc1	28.2µM*	35.8	x	x	-8.6%
CC(C)C(=O)Nc1ccc(C(=O)N/N=C/c2cc(Br)cc(Br)c2O)cc1	9.4%	-78.2*	-22.5%	-4.0%	-6.1%
Cc1cc(CN2CCN(c3ccccc3F)CC2)cs1	x	-21.7	-5.2%	-5.9%	2.3%
Cc1ccc(Nc2cc(C)nc(NCc3ccccc3)n2)cc1	5.1%	-83.5*	u	u	-0.3%
O=C(Nc1ncccc1O)c1c(O)c2ccccc2[nH]c1=O	3.7%	-76.7*	x	x	-1.0%
C=CCNC(=O)c1ccccc1NC(=O)Cc1ccccc1[N+](=O)[O-]	4.8%	42.3	-12.5%	-9.8%	8.7%
Cn1ncc(Cl)c1C(=O)N1CCN(S(=O)(=O)c2cccs2)CC1	-4.9%	39.0	-15.4%	-11.0%	-5.2%
COc1ccc(/C=C(\NC(=O)c2ccccc2)C(=O)NCc2cccnc2)cc1	6.3%	-12.4	i	-1.3%	11.0%
CCOC(=O)c1cnc2ccc(C)cc2c1N(C)Cc1ccccc1	-7.3%	-60.1*	i	-25.1%	-7.4%
Cn1cc([N+](=O)[O-])c(C(=O)Nc2nccs2)n1	-2.6%	-96.1*	x	x	0.3%
CCOc1ccc(S(=O)(=O)N2CCC(C(=O)Nc3cccc(NC(C)=O)c3)CC2)cc1	-8.4%	11.9	9.6%	-9.9%	-11.0%
Cc1ccc2ccc3cccnc3c2n1	x	-77.8*	-21.0%	u	5.2%
Cc1cc(C)cc(N(CC(=O)Nc2cccc(C)c2C)S(=O)(=O)c2c(C)[nH]c(=O)[nH]c2=O)c1	1.4%	0.0	-4.8%	10.3%	-0.5%
CCCCCn1c(=O)[nH]c2cc(C(=O)N3CCN(c4ccc(OC)cc4)CC3)ccc2c1=O	x	-20.2	-16.1%	-15.4%	-1.5%
CN(C)S(=O)(=O)c1cccc(NC(=O)c2cccc(S(=O)(=O)N3CCc4ccccc43)c2)c1	x	-94.9*	x	x	0.6%
SMILES	LmPK inh	HCMV antiviral	Vaccinia mCherry	Vaccinia Venus	Tb PYK inh
CSCc1cc(N(C)c2ccccc2)nc(-c2ccccn2)n1	0.8%	-84.9*	-28.8%	u	2.7%
Nc1ccc(S(=O)(=O)O)cn1	-3.5%	-69.2*!	-13.4%	-4.0%	1.0%
O=C(CSc1nc2ccccc2c(=O)n1-c1ccc(F)c(Cl)c1)Nc1ccc2c(c1)CCC2	x	-28.1	i	-2.1%	0.1%
O=C(NCc1ccccn1)C1CCCN(Cc2cnn(-c3ccccc3)c2-n2cccc2)C1 (stereo not given)	3.9%	x	i	-16.0%	4.3%
O=C(CN(CCO)c1ccccc1)Nc1cccc(S(=O)(=O)N2CCCC2)c1	4.7%	-12.6	-19.6%	1.3%	6.5%
Cc1cccc(-n2c(/C=C\c3cccc(Br)c3)nc3ccccc3c2=O)c1	x	-32.0	-17.4%	-21.0%	-0.2%
C=CCn1c(SCc2nc3ccccc3c(=O)[nH]2)nc2scc(C3CC3)c2c1=O	4.6%	-36.6	12.8%	-1.6%	3.0%
O=C(NCc1ccc(OC(F)(F)F)cc1)c1cc(-c2ccccc2)nn1CC1CC(c2cccnc2)=NO1 (stereo not given)	x	-67.1*	i	-19.7%	2.2%
O=C(Nc1ccccc1N1CCOCC1)c1ccc([N+](=O)[O-])o1	-10.1%	8.5	11.2µM*	u	-6.0%
CCC/C=N/NC(=O)c1ccc(F)cc1	1.4%	u	-5.1%	-13.2%	-2.7%
Nc1ncn([C@@H]2O[C@H](CO)[C@@H](O)[C@H]2O)c(=O)n1	x	u	2.82µM*!	6.31µM*	0.0%
Fc1cccc(-c2nnn3c2nc(NCCc2ccccc2)c2ccccc23)c1	x	59.5	6.4%	-4.4%	2.1%
CN(C)c1ccc(CC(=O)N2CCCC(c3cc(C(=O)Nc4ccc(C(C)(C)C)cc4)no3)C2)cc1 (stereo not given)	x	-74.9*	-14.5%	u	-11.6%
COc1ccc(-c2csc(C(C)(O)c3ccccc3)n2)cc1 (stereo not given)	x	11.9	17.7%	0.3%	3.8%
COCCNc1nnc(SCC(=O)Nc2nnc(-c3ccccc3)o2)s1	x	-33.5	-9.8%	-3.9%	3.2%
O=C(NCCNC1CCC(c2ccccc2)CC1)c1cccs1 (stereo not given)	2.3%	-98.7*	-5.4%	-2.1%	-3.0%
Cc1cc(C)nc(-n2nc(C)c3c2NC(=O)CC3c2cccc(O)c2)n1 (stereo not given)	x	7.6	-13.6%	-10.7%	11.6%
C=CCOn1c(C)c(C(C)=O)c2c3no[n+]([O-])c3ccc21	3.1%	u	x	x	1.5%
CC1CCN(c2ccc3c(c2)S(=O)(=O)c2cccc(C(=O)NC[C@@H]4CCCO4)c2C3=O)CC1	x	-94.1*	i	-15.6%	-0.6%
CCOC(=O)c1ccc(NC(=O)c2cnc3c(-c4ccc(F)cc4)c(C)nn3c2C)cc1	x	18.1	i	-10.2%	3.5%
CCOc1ccccc1CN1CCN(C2CCSCC2)CC1CCO (stereo not given)	3.8%	6.3	i	-6.0%	-4.7%
N#Cc1ccc(C(=O)Nc2ccn(-c3ccccc3)n2)cc1	2.2%	-74.9*	-10.6%	-6.7%	0.1%
COc1ccc(C(=O)n2cc(C(=O)c3cc(C)ccc3O)cn2)cc1	-3.7%	-66.9*	-15.9%	-4.0%	-6.4%
COc1cc(OC)c(OC)cc1/C=N/n1c(-c2n[nH]c3c2CCC3)n[nH]c1=S	-20.0%	30.0	x	x	2.51µM*
O=C(c1cc(Cl)ccc1Cl)N1CCN(c2ccccn2)CC1	-4.0%	u	-8.6%	-4.6%	-5.5%
